Assay results as given in PubChem BioAssay.
Measured potencies and affinities stand elsewhere. The source made the active and inactive calls. The rule behind the calls is not given here.

Biological target: Plasmodium falciparum protein kinase 6 (PK6, PF3D7_1337100) (UniProt Q8IDW1)
Test: PfPK6 kinase inhibitors, biochemical, TCAMS library (AID 1159586)
Conditions: recombinant PfPK6, Kinase-Glo ATP depletion luminescence

Sequence of Plasmodium falciparum protein kinase 6 (PK6, PF3D7_1337100) (Q8IDW1 1-305): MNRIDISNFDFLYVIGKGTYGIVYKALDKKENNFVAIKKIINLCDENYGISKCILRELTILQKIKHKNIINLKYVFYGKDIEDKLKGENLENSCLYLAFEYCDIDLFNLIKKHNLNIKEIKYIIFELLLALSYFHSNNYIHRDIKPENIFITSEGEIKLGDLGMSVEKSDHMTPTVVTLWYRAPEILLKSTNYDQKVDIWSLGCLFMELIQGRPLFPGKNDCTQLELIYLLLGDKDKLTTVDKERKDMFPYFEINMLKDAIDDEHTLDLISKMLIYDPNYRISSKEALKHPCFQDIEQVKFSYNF

outcome, inactive:
CCN1CCC(N(Cc2ccc(-c3ccc(C(F)(F)F)cc3)cc2)C(=O)Cn2c(CCc3cccc(F)c3F)cc(=O)c3c2CCC3)CC1
Cc1cc(=O)c2cc(Oc3cccc(OC(F)(F)F)c3)ccc2[nH]1
COc1ccc(CCn2c(=N)c(C(=O)NC3CCCC3)cc3c(=O)n4ccccc4nc32)cc1
COc1cc(CCON2C(N)=NC(N)=NC2(C)C)cc(OC)c1OC
CSC1=NC(=Nc2ccccc2C)C2(CCC(C(C)(C)C)CC2)N1c1ccccc1Cl (stereo not given)
COc1ccc(-c2cnc3ccc(NCc4ccc(F)cc4)nn23)cc1OC
CNC(=O)c1cnc(Nc2ccc(N3CCN(C)CC3)c(C)c2)nc1NC
CCNc1cc(C)nc(Nc2ccccc2)n1
Oc1cc(Nc2ccnc3ccc(I)cc23)c(F)cc1Cl
c1ccc(-c2cccnn2)cc1
CC(C)C[C@H](Nc1ccnc(NCC2CCCCC2)n1)C(=O)NCCc1ccccc1
COc1ccc(CNc2ncc(-c3ccsc3)c(-c3nccs3)n2)cc1OC
O=C(CCc1cnc[nH]1)Nc1cccc(-c2ccc(-c3nc4ccccc4[nH]3)s2)c1
CCc1cc2c(=O)c(-c3nc(C)cs3)c([C@H](N)Cc3ccc(O)cc3)oc2cc1O
O=C(Nc1ccccc1)N(Cc1ccccc1-c1cccc(CNCCc2ccccc2)c1)C1CCN(Cc2ccccc2)CC1
Cc1cccc2c(N=NC(=S)N(C)C)c(O)[nH]c12
COc1cc(OC)cc(-c2nc3c(C#N)c(OCCN(C)C)ccc3[nH]2)c1
c1cc(-c2ccc(CNC3CC3)cc2)cc(-c2nc3ccccc3[nH]2)c1
O=C(Nc1ccccc1)OCCOc1ccc(CC2SC(=O)NC2=O)cc1 (stereo not given)
O=C(C=CC(=O)N1CCCCC1)NCc1ccccc1
CCNc1cc(C(=O)N[C@@H](Cc2ccccc2)[C@H](O)CNCCc2ccccc2)cc(N2CCCCS2(=O)=O)c1
O=C(Nc1ccc(-c2cccc(-c3nc4ccc(C(F)(F)F)cc4[nH]3)c2)cc1)c1csnn1
O=C(C=Cc1ccc(Cl)c(Cl)c1)NCCCCCN1CCCC(CCCNC(=O)[C@@H]2C[C@H]2c2ccccc2)C1 (stereo not given in full)
CNCCNCc1cccc(-c2ccc(-c3nc4ccccc4[nH]3)s2)c1
Fc1cc(Cl)ccc1Nc1ccnc2cc(I)ccc12
CCOc1cc(C(=O)NC2CC(C)(C)NC(C)(C)C2)ccc1-c1nc2ccc(Cl)cc2[nH]1
CC(=O)Nc1ccc(C(=O)Nc2cccc(-c3cccc(-c4nc5ccc(C(F)(F)F)cc5[nH]4)c3)c2)cn1
CCNc1cc(C(=O)N[C@@H](Cc2ccccc2)[C@H](O)CNC2CCCCC2)cc(N2CCCCS2(=O)=O)c1
Cc1nc(Nc2ccncc2)cc(-c2ccncc2)n1
Cc1cccc2[nH]c(-c3cccc(-c4ccc(NC(=O)Cc5ccccn5)cc4)c3)nc12
Cc1ncc([N+](=O)[O-])n1CCOC(=O)NC(Nc1ccc(Br)cc1)C(Cl)(Cl)Cl (stereo not given)
CC(C)(C)C1CC(=O)C[C@@H]2C(=O)N(c3ccc(Br)cc3)C(=O)[C@H]12 (stereo not given in full)
CC(C)CNCc1ccc(-c2cccc(CNC3CCN(Cc4ccccc4)CC3)c2)cc1
COC(=O)CCCCOc1c(OC)cc(Cc2cnc(N)nc2N)cc1OC
Cc1nc(-c2ccc(-c3ccc(NC(=O)c4coc5ccc(N6C[C@@H](C)N(C)[C@@H](C)C6)cc45)cc3)c(C)c2)no1
COC(=O)Cc1ccc(N)c2ccccc12
Oc1ccc(CCCNc2nc(NCc3cccc4ccccc34)nc(NC3CCNCC3)n2)cc1
CCCCC(NCC)c1ccc(OCCOc2ccc(C(CCCC)NCC)cc2)cc1 (stereo not given)
CN1CCC(NCc2ccc(-c3ccc(C(F)(F)F)cc3)cc2)CC1
CC(=O)Nc1ccc(CN2CCC(NC(=O)c3ccc(-c4cccc(C(F)(F)F)c4)s3)CC2)cc1
